Where “and” joins values, the source holds several entries; their conditions need not be identical. Equal values may be shown once. The whole screen tested about 5,500 compounds, of which about 2,000 (36%) were called active. Another 18% or so got no clear call; they are omitted. No stated cut-off is given here; in the data, active means normalized growth mostly below about 0.91 (no sharp cut-off); inconclusive means no clear call, values can overlap the other calls; inactive means mostly above about 0.92. The list shows a part of the results.
Test: chemical genetic growth profiling, strain panel (AID 1159580);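 further: tested at 20 µM; growth read once vehicle control cultures reached saturation at 30 °C; 1 = growth at the plate median or of vehicle wells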
Conditions: S. cerevisiae deletion strains, growth OD

Measured: normalized growth

O=c1[nH]c(=O)n(C2C[C@@H](O)[C@@H](CO)O2)cc1F (stereo partly drawn)
inactive: locus YAL013W, strain DEP1, stronger effect = lower value 1.04 | locus YAL021C, strain ccr4, stronger effect = lower value 1.01 | locus YAL026C, strain drs2, stronger effect = lower value 0.996 | locus YAL030W, strain snc1, stronger effect = lower value 0.992 | locus YBL061C, strain skt5, stronger effect = lower value 0.987 | locus YBR009C, strain hhf1, stronger effect = lower value 1 | locus YBR021W, strain FUR4, stronger effect = lower value 1 | locus YBR023C, strain chs3, stronger effect = lower value 1 | locus YBR171W, strain sec66, stronger effect = lower value 0.993 | locus YBR229C, strain ROT2, stronger effect = lower value 1 | locus YBR231C, strain swc5, stronger effect = lower value 1 | locus YBR279W, strain paf1, stronger effect = lower value 1.01 | locus YCL011C, strain gbp2, stronger effect = lower value 1.01 | locus YCL016C, strain dcc1, stronger effect = lower value 0.994 | locus YCL029C, strain bik1, stronger effect = lower value 1.01 | locus YCL061C, strain MRC1, stronger effect = lower value 0.996 | locus YCL069W, strain vba3, stronger effect = lower value 0.987 | locus YCR088W, strain abp1, stronger effect = lower value 0.986 | locus YDL005C, strain med2, stronger effect = lower value 0.992 | locus YDL035C, strain GPR1, stronger effect = lower value 0.99 | locus YDL040C, strain nat1, stronger effect = lower value 1.01 | locus YDL074C, strain BRE1, stronger effect = lower value 1.04 | locus YDL101C, strain DUN1, stronger effect = lower value 1.03 | locus YDL185W, strain tfp1, stronger effect = lower value 1.01 | locus YDL192W, strain arf1, stronger effect = lower value 1.02 | locus YDR001C, strain nth1, stronger effect = lower value 0.979 | locus YDR069C, strain doa4, stronger effect = lower value 0.998 | locus YDR101C, strain arx1, stronger effect = lower value 1.01 | locus YDR137W, strain rgp1, stronger effect = lower value 0.989 | locus YDR159W, strain sac3, stronger effect = lower value 0.992 | locus YDR162C, strain NBP2, stronger effect = lower value 0.993 | locus YDR195W, strain ref2 0.984 | locus YDR297W, strain sur2, stronger effect = lower value 0.998 | locus YDR318W, strain mcm21, stronger effect = lower value 1.01 | locus YDR334W, strain swr1, stronger effect = lower value 0.97 | locus YDR335W, strain msn5, stronger effect = lower value 1.01 | locus YDR388W, stronger effect = lower value 1.01 | locus YDR392W, strain spt3, stronger effect = lower value 0.994 | locus YDR502C, strain sam2, stronger effect = lower value 1.01 | locus YEL003W, strain gim4, stronger effect = lower value 0.989 | locus YEL037C, strain rad23, stronger effect = lower value 0.993 | locus YEL061C, strain CIN8 (second series), stronger effect = lower value 0.981 | locus YEL061C, strain CIN8, stronger effect = lower value 1.01 | locus YER015W, strain faa2, stronger effect = lower value 0.998 | locus YER016W, strain bim1, stronger effect = lower value 1.01 | locus YER110C, stronger effect = lower value 1.02 | locus YER111C, strain swi4, stronger effect = lower value 0.996 | locus YER155C, strain BEM2 (second series), stronger effect = lower value 1.01 | locus YER155C, strain BEM2, stronger effect = lower value 1.01 | locus YER167W, strain BCK2, stronger effect = lower value 1 | locus YFR010W, strain ubp6, stronger effect = lower value 1.01 | locus YGL078C, strain dbp3, stronger effect = lower value 1 | locus YGL086W, strain mad1, stronger effect = lower value 1.01 | locus YGL167C, strain pmr1, stronger effect = lower value 0.996 | locus YGL173C, strain kem1, stronger effect = lower value 1.01 | locus YGL227W, strain vid30, stronger effect = lower value 0.979 | locus YGL240W, strain doc1, stronger effect = lower value 0.972 | locus YGL248W, strain PDE1, stronger effect = lower value 1.03 | locus YGL253W, strain hxk2, stronger effect = lower value 1 | locus YGR078C, strain PAC10, stronger effect = lower value 1.03 | locus YGR135W, strain pre9, stronger effect = lower value 1.01 | locus YGR252W, strain gcn5, stronger effect = lower value 1.01 | locus YHR013C, strain ard1, stronger effect = lower value 1.01 | locus YHR027C, strain rpn1, stronger effect = lower value 0.98 | locus YHR030C, strain SLT2, stronger effect = lower value 1 and 0.982 | locus YHR079C, strain IRE1 (second series), stronger effect = lower value 1.02 | locus YHR079C, strain IRE1, stronger effect = lower value 0.965 | locus YHR094C, strain hxt1, stronger effect = lower value 1.02 | locus YHR129C, strain ARP1, stronger effect = lower value 1.01 | locus YHR142W, strain chs7, stronger effect = lower value 0.985 | locus YHR200W, strain rpn10, stronger effect = lower value 1.01 | locus YIL066C, strain RNR3, stronger effect = lower value 0.988 | locus YIL073C, strain SPO22, stronger effect = lower value 1.04 | locus YIL125W, strain kgd1, stronger effect = lower value 1.02 | locus YIR030C, strain dcg1, stronger effect = lower value 1.01 | locus YJL092W, strain hpr5, stronger effect = lower value 0.971 | locus YJL095W, strain BCK1 (second series), stronger effect = lower value 1.01 | locus YJL095W, strain BCK1, stronger effect = lower value 1.06 and 0.975 | locus YJL115W, strain asf1, stronger effect = lower value 0.982 | locus YJL129C, strain trk1, stronger effect = lower value 0.963 | locus YJL134W, strain LCB3, stronger effect = lower value 1.01 | locus YJL154C, strain vps35, stronger effect = lower value 0.993 | locus YJL164C, strain tpk1, stronger effect = lower value 1 | locus YJL166W, strain qcr8, stronger effect = lower value 1.01 | locus YJL168C, strain set2, stronger effect = lower value 1.01 | locus YJL187C, strain SWE1 (second series), stronger effect = lower value 1.05 | locus YJL187C, strain SWE1, stronger effect = lower value 0.994 | locus YJR043C, strain POL32, stronger effect = lower value 0.975
